Reference: PubChem BioAssay
For some assays here: Results with a measured potency or affinity are listed apart.

What was measured:
[1] = restoration of touch response, mutant HTT neurons – whole organism, C. elegans mechanosensory neurons, N-terminal huntingtin (AID 1599); conditions: C. elegans polyQ-huntingtin mechanosensory neurons, stronger effect = higher value
[2] = blockers of cytochrome c efflux from mitochondria – biochemical, purified mitochondria (AID 1603); conditions: stronger effect = lower value;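 also: mouse liver mitochondria challenged with calcium chloride; signal normalized to the plate average as 100%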
[3] = polyglutamine aggregate formation blockers (AID 1604); conditions: polyglutamine-induced protein aggregation inhibition assay; stronger effect = higher value; tested at 2.5 µM
[4] = glutamate transport activators, MN-1 cells, MN-1 cell line (AID 1612); conditions: MN-1 motor neuron cells, stronger effect = higher value;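 also: tested at 1 µM final; 0% = mean of DMSO vehicle wells on each plate; positive means more glutamate uptake than control and negative means less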
[5] = GFP-Q80 aggregate reduction, neuronal-like cells, cell-based, NGF-treated PC12, GFPQ80 (AID 1614); conditions: PC12 NGF-treated GFP-polyQ80 inclusion reduction;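 also: lower means fewer inclusions and 0 means no inclusions at all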
[6] = 75Q-TubH aggregate inhibition, S. cerevisiae, yeast (AID 1616); conditions: S. cerevisiae 75Q-TubH polyglutamine aggregation suppression; stronger effect = higher value

| Compound | rescue above control [1] | cytochrome c release ratio [2] | inhibition of aggregation [3] [%] | glutamate uptake change [4] [%] | inclusion score [5] | aggregation suppression score [6] |
| --- | --- | --- | --- | --- | --- | --- |
| O=c1ccn([C@@H]2O[C@H](COP(=O)(O)OP(=O)(O)OP(=O)(O)O)[C@@H](O)[C@H]2O)c(=O)[nH]1 | 2.48 | 0.87 | 60.6 | 11.8 | 2 | 1.14 |
| CC[C@@H](C(=O)[C@@H](C)[C@@H](O)[C@H](C)[C@@H]1O[C@@H]([C@@H](CC)C(=O)O)CC[C@@H]1C)[C@H]1OC2(C=C[C@@H](O)[C@]3(CC[C@@](C)([C@H]4CC[C@](O)(CC)[C@H](C)O4)O3)O2)[C@H](C)C[C@@H]1C (stereo partly drawn) | -3.48 | 1.06 | 61.1 | -41.6 |  | 0.25 |
| CC(C)CC(NC(=O)CCN)C(=O)O (stereo not drawn) | 6.33 | 1.04 | 57.6 | 14.1 | 2 | 1.32 |
| CC(=O)OCC(=O)[C@@]1(O)[C@H](C)CC2C3CCC4=CC(=O)C=C[C@]4(C)[C@@]3(F)[C@@H](O)C[C@@]21C (stereo partly drawn) | 1.81 | 1.17 | 69.4 | 20.3 | 2 | 1.32 |
| CC1(C)C2CC[C@]3(C)C(C(=O)C=C4[C@H]5C[C@@](C)(C(=O)O)CC[C@]5(C)CC[C@]43C)[C@@]2(C)CC[C@@H]1O (stereo partly drawn) | 0.7 | 1.2 | 25.5 | -60.4 | 2 | 0.949 |
| COC(=O)C(N)CS (stereo not drawn) | -5.25 | 1.33 | 74.2 | 10.6 | 2 | 1.19 |
| NC[C@H]1O[C@H](O[C@H]2C(O[C@@H]3O[C@H](CO)[C@@H](O)[C@H]3O)[C@@H](O)[C@H](N)C[C@@H]2N)[C@H](N)[C@@H](O)[C@@H]1O (stereo partly drawn) | -3.87 | 0.95 | 51 | -16.8 | 2 | 0.969 |
| C=C(C)[C@H]1CC=C(C(=O)O)CC1 | -1.74 | 0.96 | -3.17 | -7.46 | 2 | 0.107 |
| NC(COCc1ccccc1)C(=O)O (stereo not drawn) | 1.64 | 0.75 | 85.8 | 3.63 | 2 | 1.4 |
| CC(=O)O[C@@H]1CC2C(C)(C)C(=O)C=C[C@]2(C)C2CC[C@@]3(C)[C@H](c4ccoc4)OC(=O)[C@H]4O[C@]43[C@@]21C (stereo partly drawn) | -3.01 | 1.1 | 36 | -11.6 | 2 | 0.57 |
| CC(=O)N[C@@H]1[C@@H](C(O)[C@H](O)CO)O[C@](O)(C(=O)O)C[C@@H]1O (stereo partly drawn) | -7.75 | 0.26 | -20.4 | 11.8 | 2 | 0.464 |
| CC(=O)[C@@]1(O)CCC2C3C=C(Cl)C4=CC(=O)[C@@H]5CC5[C@]4(C)C3CC[C@@]21C (stereo partly drawn) | 12.8 | 1.45 | 9.8 | -5.81 | 2 | 0.681 |
| CC1CCC2(OC1)OC1CC3C4CC[C@H]5C[C@@H](O)CC[C@]5(C)C4CC(=O)[C@]3(C)C1C2C (stereo partly drawn) | -2.31 | 1.08 | 27.8 | 2.67 | 2 | 1.27 |
| CCCC(=O)Nc1ncnc2c1ncn2C1O[C@@H]2COP(=O)(O)O[C@H]2[C@H]1OC(=O)CCC (stereo partly drawn) | 1.51 | 0.87 | 77.8 | 4.01 | 2 | 1.79 |
